Records with an inconclusive call do not appear. A call without a number means that no potency is given here. Active and inactive are the calls of the source. The call rests on the fitted dose curve; in most records, active means well fitted curve in the direction sought with a large enough effect; inconclusive means small, poorly fitted or top-dose-only effect, or effect the other way, or another doubt; inactive means no such curve, though single readings can be large or run the other way.
test: Secondary Assay for lipid storage modulators: Hela cell LDSA assay for probe SAR; settings: HeLa lipid droplet accumulation, BODIPY 493/503 cytometry, oleate-fed; series mostly up to 46.1 µM
Description: NIH Molecular Libraries Probe Production Centers Network [MLPCN] NIH Chemical Genomics Center [NCGC] MLPCN Grant: 1 R03 MH085686-01 Assay Submitter (PI): Beller, Mathias; Max-Planck-Institut fur Biophysikalische Chemie NCGC Assay Overview: Storing lipids as a reservoir for energy or the anabolism of elementary metabolites is a common feature of probably all cells and is conserved from bacteria to humans. The universal cellular lipid storage organelle is the so-called lipid storage droplet (LD). Although ubiquitous, LDs share a simple structure composed of a hydrophobic core that harbors the storage lipids, which is shielded by a droplet-specific phospholipid monolayer to which proteins are attached. The current model of LD biogenesis involves an incorporation of the lipid core into the membrane leaflets of the endoplasmic reticulum (ER) followed by a subsequent budding-like maturation of a LD, which ultimately pinches off. Once released, LD volume can increase by localized lipogenesis or fusion of existing droplet. Storage lipids are re-mobilized enzymatically by lipase activity. Lipase regulation in the adipocyte is heavily studied and involves multiple components including catecholamine signaling, the LD-associated proteins Perilipin and comparative gene identification (CGI-58) and at least two lipases named hormone sensitive lipase (HSL) and adipocyte triglyceride lipase (ATGL). LD regulation outside of the adipocyte is poorly understood and only few components are known. However, there is an urgent need to learn more about ectopic fat depots as mislocalized storage of lipids, for example in the liver or muscle, is an eminent health problem associated with insulin resistance or the metabolic syndrome.
NCGC Assay Protocol Summary: The assay was performed with Hela cells, using an oleic acid feeding protocol similar to the S3 assay. We dispensed 4 uL of cells to give 700 cells/well into Greiner bio-one 1,536-well plates (black walled, clear bottom). Triacsin C (Sigma-Aldrich T-4540), an inhibitor of long-chain fatty acyl CoA synthetase that blocks synthesis of triglycerides, was used as a positive control for lipid under-storage using a final concentration of 20 uM. The orexin antagonist, SB408124 - previously identified to stimulate lipid over-storage, was used as a positive control for lipid over-storage using a final concentration of 20 uM. A total of 23 nL of compound solution of different concentrations were transferred to the assay plates using a Kalypsys pin tool equipped with a 1,536-pin array containing 10-nL slotted pins (FP1S10, 0.457-mm diameter, 50.8 mm long; V&P Scientific). One microliter of oleic acid was added (400 uM final concentration), and the plate was lidded with stainless steel rubber gasket lined lids containing pinholes. After 18-24 h incubation at […] and 95% humidity, 4 uL of the dyes BODIPY 493/503 (Molecular Probes) and the Cell Tracker Red CMTPX dye (Molecular Probes) were added to the wells to stain lipid droplets and enumerate cell number, respectively. Fluorescence was detected by excitation of the fluorophores with a 488-nm laser on an Acumen Explorer (TTP Lab Tech). The total intensity in channel 2 (500-530 nm) reflected lipid droplet accumulation. Cells were detected using channel 3 (575-640 nm) with 5-um width and 100-um depth filters. The ratio of the number of objects in PMT channel 2 over the number of objects in PMT channel 3 was also calculated. Percent activity was computed relative to an internal control (100% inhibited lipid droplet deposition due to the presence of 20 uM Triacsin C), which was added to 32 wells/plate.

| Compound | Potency |
| --- | --- |
| CCOC(=O)C1CCN(C(=O)C2(NC(=O)NCc3ccccc3)CCCCC2)CC1 | inactive |
| COc1ccc(CCNC(=O)c2cc3sccc3n2Cc2ccc(Cl)cc2)cc1OC | inactive |
| COc1ccc(-c2cnc(SCC(=O)Nc3nc(C)cs3)n2Cc2ccco2)cc1 | inactive |
| CN(C)CC(=O)NC1CCCc2c1cnn2-c1ccc(F)cc1F (stereo not given) | inactive |
| O=C(NC1CCCc2c1cnn2-c1ccc(F)cc1F)c1ccccc1 (stereo not given) | inactive |
| CCOc1ccc(CCNC(=O)c2cc3sccc3[nH]2)cc1OCC | inactive |
| CCOc1ccc(CCNC(=O)c2cc3sc(CC)cc3n2C)cc1OCC | 0.217 µM (active) |
| COc1ccc(CCNC(=O)c2cc3sccc3n2Cc2ccccc2)cc1OC | inactive |
| O=C(NC1CCCc2c1cnn2-c1ccc(F)cc1F)c1ccn[nH]1 (stereo not given) | inactive |
| O=C(Cc1ccccc1)NC1CCCc2c1cnn2-c1ccc(F)cc1F (stereo not given) | inactive |
| O=C(NC1CCCCC1)NC1(C(=O)N2CCCC2)CCCCC1 | inactive |
| O=C(NC1CCCc2c1cnn2-c1ccc(F)cc1F)C1CCCCN1 (stereo not given) | inactive |
| Cc1ccc(-c2cnc(SCC(=O)Nc3nc(C)cs3)n2Cc2ccco2)cc1 | inactive |
| COc1ccc(-c2cnc(SCC(=O)Nc3nccs3)n2Cc2ccccc2)cc1 | inactive |
| O=C(NC1CCCc2c1cnn2-c1cc(F)cc(F)c1)c1cccc2nccnc12 (stereo not given) | 8.65 µM (active) |
